Screening data as filed in PubChem BioAssay.
PI5P4Ka inh: PI5P4K alpha (human) kinase inhibition | P48426 | PI5P4Kalpha enzyme, ADP-Glo luminescence, 60 min; active compounds read low | max response, % | actives 1.2% (n = 330,000); active means max response of -50% or lower; inconclusive means between -30% and -50%; inactive means -30% or higher; further: value at the top dose of about 77 µM
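ADP-Glo luminescence end-point read after a 60 min room-temperature kinase reaction of PI5P4Kalpha plus substrate, initiated with ATP at 5 microM final. Buffer: 0.038 M HEPES pH 7.4, EGTA, 0.1% CHAPS, 5% DMSO.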
WRN inhibitor: blocks human WRN helicase; Q14191; WRN helicase unwinding, fluorescent forked duplex, kinetic; Potency, µM (series often up to 114 µM), for inactives: top-dose activity change, negative = inhibition, actives largely listed as inhibitors; actives 0.46% (n = 360,000); AID 651768; further: potency means the concentration at half of the fitted maximal effect; nearly all actives have a fitted effect of over 55% in size
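Primary qHTS, 1536-well format. 20 nM WRN + compound, 15 min RT; start with 100 nM forked fluorophore/quencher duplex, 2 mM ATP (final); kinetic read ex 525/em 598 nm.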
USP1-UAF1 inh: inhibitors of human USP1/UAF1 deubiquitinase. O94782. Potency, µM (highest dose often 57.1 µM), for the others: top-dose activity change, negative = inhibition, most hits filed as inhibitors. recombinant USP1/UAF1, Ub-Rhodamine cleavage fluorescence. actives 0.23% (n = 390,000); further: potency means the concentration at half of the fitted maximal effect; nearly all actives have a fitted effect of over 60% in size
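In this screen, compounds sit with the deubiquitinase complex (1nM) for 15 min at room temperature before Ub-Rho is added at 150nM final. Fluorescence rise is then followed for 6 reads every 60 seconds.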
PLK1 PBD block: PLK1 (human) polo-box domain binding inhibition. P53350. Potency, µM, without a hit: max response, negative = inhibition, most hits filed as inhibitors. actives 2.8% (n = 360,000). Plk1 PBD binding of FITC phosphopeptide, fluorescence polarization. AID 720504; further: potency means the concentration at half of the fitted maximal effect; series mostly up to about 57 µM; nearly all actives have a fitted effect of over 65% in size
Target sequence (P53350 whole entry, looked up, the tested form may be a part): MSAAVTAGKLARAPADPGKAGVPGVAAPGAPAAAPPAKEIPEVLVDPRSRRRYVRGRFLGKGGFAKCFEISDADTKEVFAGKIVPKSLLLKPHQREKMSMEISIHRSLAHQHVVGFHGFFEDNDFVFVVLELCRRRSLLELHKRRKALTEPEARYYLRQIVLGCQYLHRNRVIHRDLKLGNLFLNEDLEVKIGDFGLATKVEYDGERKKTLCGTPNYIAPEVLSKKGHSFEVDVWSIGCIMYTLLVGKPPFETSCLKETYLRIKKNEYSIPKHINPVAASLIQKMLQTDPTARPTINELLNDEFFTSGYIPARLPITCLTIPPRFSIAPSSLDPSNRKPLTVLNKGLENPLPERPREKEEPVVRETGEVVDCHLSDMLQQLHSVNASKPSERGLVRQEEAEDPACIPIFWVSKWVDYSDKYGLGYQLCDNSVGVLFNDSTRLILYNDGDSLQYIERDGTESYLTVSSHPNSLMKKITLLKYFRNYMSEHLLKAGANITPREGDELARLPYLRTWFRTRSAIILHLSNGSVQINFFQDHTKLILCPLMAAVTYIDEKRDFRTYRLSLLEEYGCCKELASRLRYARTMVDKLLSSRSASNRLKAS
USP2a inh: blocks human ubiquitin-specific protease USP2a. USP2 core, Ub-CHOP2 coupled fluorogenic reporter, 485/531. Potency, µM (titrated, usually from 38.3 µM), for the others: top-dose activity change, negative = inhibition, most hits filed as inhibitors. actives 0.01% (n = 330,000). AID 463254;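 further: potency means the concentration at half of the fitted maximal effect; plate controls were DMSO wells for no effect and full inhibition by NEM control for full effect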
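Cell-free coupled assay: 10nM USP2 core preincubated 30min RT with compound in Tris-HCl pH 8.0/CaCl2/CHAPS buffer, then 25nM Ub-CHOP2 and 25nM reporter substrate; fluorescence (Ex 485/Em 531) read after 60min RT, normalized to NEM inhibition, concentration-response curves fitted.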
ADP-Glo interf: counter-screen for PI5P4K inhibitors: ADP-Glo detection interference, no enzyme. 1,100 tested, under 10 active. Potency, µM (titrated, usually from 76.9 µM), for inactives: at the highest dose activity change, negative = inhibition, most hits filed as inhibitors. ADP-Glo detection counter-screen, luciferase luminescence, no enzyme. shares compounds with PI5P4Ka inh
* hit, by the source's call; ? = inconclusive; . = no result shown; [ ] = remark or other dose. This is a sample that favours compounds with a hit; in the whole collection about 3.3% have one here. Unless noted, the call rests on the fitted dose curve; in most records, active means well fitted curve in the direction sought with a large enough effect; inconclusive means small, poorly fitted or top-dose-only effect, or another doubt; inactive means no such curve, though single readings can be large; an effect the other way counts as inactive or inconclusive. Unless noted, on the % scale 0 is the no-effect control and ±100 the full control effect.

SMILES	PI5P4Ka inh	WRN inhibitor	USP1-UAF1 inh	PLK1 PBD block	USP2a inh	ADP-Glo interf
COc1cccc(C2SCC(=O)N2c2ccc(Cl)cc2)c1OC (stereo unspecified)	-5	2%	-11%	-15%	1%	.
COc1ccc(-c2cc(C(=O)Nc3sc4c(c3C#N)CCCC4)no2)cc1OC	.	.	-15%	.	.	.
Cn1c(=O)oc2cc(S(=O)(=O)Nc3ccccc3)ccc21	-55*	-6%	9%	21µM*	-7%	5%
Cc1ccn2c(c1)nc(=O)c1cc(S(=O)(=O)N3CCC(C)CC3)c(Cl)cc12	.	.	-26%	.	.	.
O=C(O)c1cccc(-n2cc(-c3cccc(C(F)(F)F)c3)cn2)c1	-62*	-7%	-19%	-16%	-11%	-4%
CCc1ccccc1NC(=O)CC(C)S(=O)(=O)c1ccc2c(c1)NC(=O)CO2 (stereo unspecified)	.	.	-17%	.	.	.
CC(C)CN(C(=O)CSc1nnc2ccccn12)C1CCS(=O)(=O)C1 (stereo unspecified)	2	3%	-11%	-9%	0%	.
CCO[C@@H]1OC(C(=O)NCc2ccccc2)=C[C@H](C(C)(C)C)[C@H]1CCCO	0	3%	-6%	-2%	3%	-10%
Cc1ccc(CN2C(=O)c3ccccc3S(=O)(=O)c3ccc(C(=O)OCC4CCCO4)cc32)cc1 (stereo unspecified)	.	.	-23%	.	.	.
CCOC(=O)c1nc(S(C)(=O)=O)ncc1Cl	.	-8%	-18%	21µM*	0%	.
O=C(Nc1ccc(OC(F)(F)F)cc1)C1CCN(S(=O)(=O)c2ccc3[nH]c(=O)ccc3c2)CC1	.	.	-25%	.	.	.
O=C(Oc1cc2oc(=O)cc(-c3ccccc3)c2cc1Cl)C1CCCCC1	-88*	-23%	-20%	-4%	2%	-8%
CCN1C(=O)CC(Sc2ccccc2C(=O)O)C1=O (stereo unspecified)	.	-6%	0%	-3%	2%	.
CCc1ccccc1NC(=O)N1CC(CC)Oc2ccc(Cl)cc21 (stereo unspecified)	.	.	8%	.	.	.
CCOc1ccccc1NC(=O)CSC1=Nc2ccccc2C2=NC(CC(=O)NC3CCCCC3)C(=O)N12 (stereo unspecified)	.	.	-23%	.	.	.
CCCCC#Cc1ccccc1CC(=O)Nc1ccccc1	8	-9%	-24%	5%	2%	.
Clc1ccc(-c2csc3ncnc(Cl)c23)cc1	4	9%	-25%	-8%	2%	.
N#C/C(=C\c1ccc(Cl)cc1Cl)c1nc(-c2cccc(Cl)c2)cs1	.	.	-6%	.	.	.
CC1CCCC(C)N1C(=O)COC(=O)CNC(=O)c1ccccc1 (stereo unspecified)	-4	-10%	-9%	-8%	2%	-1%
Cc1nc(CS(=O)(=O)c2ccccc2)cc(N2CCOCC2)n1	-57*	?	-16%	3µM*	-1%	-11%
N#Cc1c(SCC(=O)Nc2cccc(C(F)(F)F)c2)sc2c(O)cc(=O)[nH]c12	-103*	?	?	13µM*	-3%	-1%
CNC(=O)c1nc(C)n(-c2ccc(Cl)cc2Cl)n1	-93*	79µM*	-2%	3.8µM*	-1%	-7%
Cc1ccc(NC(=O)NNS(=O)(=O)c2ccc(Br)cc2)cc1	1	-15%	11%	-7%	-1%	.
O=C(CSc1nc(=O)n2cc(Cl)ccc2n1)Nc1ccc2c(c1)OCCO2	-54*	?	-3%	5%	-6%	-4%
COc1ccc(N2CCN(C(=O)c3[nH]c(C(F)(F)F)nc3-c3ccccc3)CC2)cc1	-4	0%	.	-14%	.	2%
Cc1ccc(CN(C(=O)COc2cccc([N+](=O)[O-])c2)c2ccccn2)o1	.	.	-29%	.	.	.
